In the library only some 19% were active in any assay of this set; here they are far more common.
DT40 TDP1 no CPT: qHTS for Inhibitors of human tyrosyl-DNA phosphodiesterase 1 (TDP1): qHTS in cells in absence of CPT. DT40 Tdp1-/- hTDP1 cells, no CPT, ATP luminescence, 48 h. AID 686978, 2013. Potency, µM (titrated, usually from 46.2 µM), actives largely listed as inhibitors. 420,000 compounds, 15% hits; also: nearly all actives have a fitted effect of over 55% in size
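Readout: luminescence from CellTiter-Glo after 30 min in the dark at RT. Cells: DT40 Tdp1-/- with stable hTDP1, 400/well. Exposure: compounds alone, ≥48 hr, 37 °C.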
HT1080 IDH1KD tx: HT-1080 IDH1 knockdown cell toxicity (counter line). HT-1080 IDH1 knockdown viability, ATP luminescence, 48 h. Potency, µM (titrated, usually from 46.1 µM), actives largely listed as cytotoxic. 360,000 compounds, 2% hits
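Knockdown cells (IDH1KD HT-1080) received compounds 2 h after plating at 750 cells/well and were kept 48 h at 37 °C in 5% FBS RPMI. A CellTiter-Glo luminescence read gave % activity for curve fitting.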
KB-V1 MDR tox: KB-V1 MDR subline cytotoxicity; KB-V1 MDR cells viability, CellTiter-Glo, 72 h; AID 1347076; Potency, µM (doses to about 46.1 µM), usual class: cytotoxic; 400,000 compounds, 3.4% hits; also: nearly all actives have a fitted effect of over 60% in size
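Cytotoxicity toward P-gp-expressing KB-V1 cells was determined as loss of CellTiter-Glo luminescence after 72 h at 37 degrees C. Compounds were tested in quantitative HTS format across a concentration range, with curves fitted to normalized data.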
TDP1 cell CPT: DT40-hTDP1 cell growth loss with CPT | 420,000 compounds, 12% hits | chicken DT40 Tdp1-/-;hTDP1 cells + 20 nM CPT, ATP luminescence, 48 h | Potency, µM (titrated, usually from 46.2 µM), most hits filed as inhibitors; also: nearly all actives have a fitted effect of over 55% in size
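Chicken DT40 Tdp1-/- cells stably complemented with human TDP1 were seeded at 400 cells/well in medium containing 20 nM camptothecin, exposed to pin-transferred compounds, and grown at 37 °C for at least 48 hr. Viability was read as ATP luminescence.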
KB-3-1 tox: kills parental KB-3-1 adenocarcinoma cells. KB-3-1 viability, CellTiter-Glo ATP luminescence, 72 h. Potency, µM (doses to about 46.1 µM), hits mostly cytotoxic. 400,000 compounds, 1.4% hits; also: nearly all actives have a fitted effect of over 60% in size
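Multi-concentration cytotoxicity screen in KB-3-1 cells grown in DMEM lacking phenol red with 10% FBS. After 72 h at 37 °C with compound, ATP-dependent luminescence was recorded.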
HT1080NT lethal: kills 2HG-producing HT-1080-NT fibrosarcoma cells; HT-1080-NT fibrosarcoma viability, CellTiter-Glo ATP luminescence, 48 h; Potency, µM (highest dose often 46.1 µM), usual class: cytotoxic; 360,000 compounds, 1.6% hits; AID 686970;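 also: NT is the 2HG producing partner of a matched IDH1 knockdown line; nearly all actives have a fitted effect of over 55% in size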
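Fibrosarcoma NT cells, 750 per well in 5% FBS RPMI, were exposed to compound for 48 hours. Viability: CellTiter-Glo luminescence.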
Hits are given with their value; . = inactive; ? = inconclusive; / = not tested or not shown. Calls follow the shape of the dose curve; as a rule, active = well fitted curve in the direction sought with a large enough effect; inconclusive = small, poorly fitted or top-dose-only effect, or another doubt; inactive = no such curve, though single readings can be large; an effect the other way counts as inactive or inconclusive.

SMILES | DT40 TDP1 no CPT | HT1080 IDH1KD tx | KB-V1 MDR tox | TDP1 cell CPT | KB-3-1 tox | HT1080NT lethal
CS(=O)c1ccc(-n2c(=O)n(Cc3ccccc3)c(=O)c3[nH]cnc32)cc1 (configuration not stated) | . | . | . | . | . | .
CCOc1ccc2nc(SCC3CC3(Cl)Cl)[nH]c2c1 (configuration not stated) | 18µM | ? | ? | ? | ? | ?
C#CCOCCOCCOCCNc1nc(N2CCOCC2)nc(N2CCN(C(=O)CCCCCCCCCCNC(=O)[C@H](CO)n3cc(CCCSC)nn3)CC2)n1 | ? | . | . | 23.1µM | . | .
Cc1c(CN2CCC(CO)(CCOc3ccccc3)CC2)[nH]c2c(Cl)cccc12 | ? | 18µM | ? | ? | ? | 21µM
COc1ccc(-c2csc(NC(=O)CS(=O)(=O)c3ccccc3)n2)c(OC)c1 | ? | . | . | ? | . | .
CCOc1ccc(C(=O)N[C@H](C(=O)N2CCN(c3ncccn3)CC2)C(C)C)cc1 | ? | . | . | ? | . | .
CCCCC(=O)N(C)c1c(C)nc2ccc(C(=O)Nc3cccc(OC)c3)cn12 | . | . | . | . | . | .
COC(=O)c1sc(-c2ccc(Cl)cc2)cc1NC(=O)CSCC(=O)O | . | . | . | . | . | .
CCC[C@@H]1CCCC/C=C\CCCC(=O)OCCN1C(=O)OC(C)(C)C | ? | . | . | ? | . | .
COc1cc(C2c3cc4c(cc3C(OC3OC5COC(c6cccs6)OC5C(O)C3O)C3COC(=O)C23)OCO4)cc(OC)c1O (configuration not stated) | 0.026µM | ? | . | 0.023µM | 4.1µM | ?
Cc1ccc(NCc2nc3ccccc3n2CCOc2ccccc2C)cc1 | ? | / | . | ? | ? | /
CCOc1cc(/C=N/Nc2nc(-c3cccs3)c(NC(C)=O)s2)ccc1O | 13µM | . | ? | . | . | .
COc1ccc(/C=C2\N=C(c3ccccc3Cl)NC2=O)cc1 | 0.82µM | 15µM | ? | 5.8µM | ? | .
CCCc1cc2c(=O)c(-c3ccc4c(c3)OCCO4)c(C)oc2cc1OS(C)(=O)=O | 23µM | ? | . | 18µM | . | ?
O=C(NC(=S)Nc1cccc(O)c1)C12CC3CC(CC(C3)C1)C2 | ? | . | ? | ? | . | .
Cc1ccc(NC(=O)C(c2ccccc2)c2ccccc2)nc1 | ? | . | . | 20.6µM | . | .
CCOc1ccccc1NC(=O)c1c(NC(=O)C(C)Oc2ccc(Cl)cc2)sc2c1CCCCC2 (configuration not stated) | ? | / | . | . | . | /
CCOc1ccc(-n2nc3ccc(NC(=O)Cc4ccccc4)cc3n2)cc1 | 3.7µM | / | ? | 3.7µM | . | /
CCOc1ccc(S(=O)(=O)N2CCOCC2)cc1NC(=O)C1=COCCO1 | . | . | ? | . | . | .
CC(C)Oc1cccc(NC(=O)c2cnccc2C(F)(F)F)c1 | . | . | . | . | . | .
CCc1nc2ccc(C(=O)NCC3CCCCC3)cn2c1N(C)C(=O)c1cccc(OC)c1 | ? | . | . | ? | . | .
CN(Cc1ccccc1)S(=O)(=O)c1ccc(NC(=O)C2CCCO2)cc1 (configuration not stated) | ? | . | . | ? | . | .
CC(=O)c1ccc(NC(=O)c2noc(C(C)C)c2[N+](=O)[O-])cc1 | . | . | . | . | . | .
COc1ccc(N(CC2CO2)S(=O)(=O)c2ccccc2)cc1 (configuration not stated) | ? | ? | . | ? | . | .
Cc1ccc(NC(=O)c2ccc(NCCN)c([N+](=O)[O-])c2)cc1Cl | 20.6µM | . | ? | ? | . | .
SMILES | DT40 TDP1 no CPT | HT1080 IDH1KD tx | KB-V1 MDR tox | TDP1 cell CPT | KB-3-1 tox | HT1080NT lethal
CCCNC(=O)c1cc2c(c(-c3cccc(-c4ccc(F)cc4)c3)n1)[C@H](CCO)N(S(=O)C(C)(C)C)C2 (some centres not stated) | 23µM | ? | ? | ? | ? | ?
O=[N+]([O-])c1cccc(S(=O)(=O)Nc2ccc(S(=O)(=O)N3CCCC3)cc2)c1 | . | . | / | . | / | .
Cc1nn(-c2ccccc2)c(C)c1-c1cc(C(=O)N/N=C/c2ccc(O)cc2)[nH]n1 | ? | ? | . | 26µM | ? | ?
S=C(NCc1ccco1)N1CCN(c2ccc(Cl)cc2)CC1 | 23.1µM | . | ? | . | . | .
O=C(NCCCc1nc2ccccc2n1Cc1ccc(F)cc1)C1CCCCC1 | 26µM | / | . | ? | . | /
O=[N+]([O-])c1cc([N+](=O)[O-])c(Oc2cc(F)ccc2F)cc1NN1CCCCC1 | ? | . | ? | ? | . | .

Assay outcomes: PubChem BioAssay, National Center for Advancing Translational Sciences (NCATS)
